GLP-1R agonist: agonists of human GLP-1 receptor | P43220 | HEK293 GLP-1R CRE-luciferase, luminescence, 4-6 h; cells express a hypersensitive GLP-1R form | Potency, µM (titrated, usually from 45.6 µM), for inactives: top-dose activation, usual class: activators | actives 0.007% (n = 380,000) | AID 624172; also: potency is read from the fitted curve at half-maximal effect; % of control where 0% means no effect
D3 ag: activates the human D3 dopamine receptor; P35462; D3R DiscoveRx beta-arrestin cells, luminescence, 90 min; max activation, %; actives 0.58% (n = 410,000); in the data active = max activation above about 30%; also: 0% is about no effect
Target sequence (P35462 whole entry, looked up): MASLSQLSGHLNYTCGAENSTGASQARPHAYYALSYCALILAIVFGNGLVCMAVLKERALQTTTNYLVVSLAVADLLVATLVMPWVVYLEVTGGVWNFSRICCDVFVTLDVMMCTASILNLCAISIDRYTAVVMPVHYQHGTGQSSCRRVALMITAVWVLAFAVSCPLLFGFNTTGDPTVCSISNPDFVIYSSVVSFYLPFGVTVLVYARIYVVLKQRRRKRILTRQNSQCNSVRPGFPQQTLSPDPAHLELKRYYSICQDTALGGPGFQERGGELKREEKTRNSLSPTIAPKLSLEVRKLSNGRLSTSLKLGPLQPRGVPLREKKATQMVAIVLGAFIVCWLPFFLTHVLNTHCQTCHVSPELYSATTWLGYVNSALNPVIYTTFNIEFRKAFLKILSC
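Agonist mode: compounds and dopamine controls were applied to plated cells for 90 min at 37 degrees C after an overnight attachment at 1500 cells/well. Luminescent read-out followed 30 - 60 minutes at room temperature with DiscoveRx detection reagent.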
DRD3 antagonist: blocks the human D3 dopamine receptor; P35462; D3R cells, DiscoveRx beta-arrestin luminescence, antagonist mode; hits give low values; max response, negative = inhibition, %; actives 2.5% (n = 360,000); in the data active = max response below about -50%; inconclusive = no clear call, values can overlap the other calls; also: % is scaled to controls: 0 for no effect and ±100 for the full control effect
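Cells expressing the human receptor were seeded at 1500 cells/well, incubated overnight at 37 degrees C in 5% CO2, then exposed to library compounds with dopamine controls for 90 minutes at 37 degrees C before luminescent detection.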
GLP-1R inv ag: GLP-1 receptor (human) inverse agonism. P43220. HEK293 GLP-1R CRE-luciferase, luminescence, 24 h; GLP-1R form is constitutively active. Potency, µM (doses to about 38.3 µM), inactives show at the highest dose activity change, negative = inhibition, most hits filed as inhibitors. actives 1.6% (n = 410,000). AID 624417; also: potency is read from the fitted curve at half-maximal effect; % is scaled to controls: 0 for no effect and ±100 for the full control effect; nearly all actives have a fitted effect of over 55% in size
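Using stably transfected HEK293 (constitutively active GLP-1R, cAMP-luciferase reporter), compounds were incubated 24 hr and luciferase measured by luminescence.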
* hit, by the source's call; ! = not confirmed by another sample. Only some compounds are listed: those with a hit (about 4.3% of all), similar ones and a draw of the others. Unless noted, calls follow the shape of the dose curve; as a rule, active = well fitted curve in the direction sought with a large enough effect; inconclusive = small, poorly fitted or top-dose-only effect, or another doubt; inactive = no such curve, though single readings can be large; an effect the other way counts as inactive or inconclusive.

How did O=C(Nc1ccc(F)c(F)c1)c1ccc(F)c(S(=O)(=O)N2CCC3(CC2)OCCO3)c1 do in these assays?
GLP-1R agonist: -1%; D3 ag: 2; DRD3 antagonist: 4; GLP-1R inv ag: 3.5µM*

How did O=c1ccc2ccccc2c2ccccc12 do in these assays?
GLP-1R agonist: -21%; D3 ag: -11; DRD3 antagonist: -79*; GLP-1R inv ag: inconclusive

Results for C[C@@H]1CN([C@H](C)CO)C(=O)CCCn2cc(nn2)CO[C@H]1CN(C)C(=O)Nc1ccc(C(C)(C)C)cc1 ?
GLP-1R agonist: -4%; D3 ag: -14; DRD3 antagonist: -100*; GLP-1R inv ag: 28%

What do the screens show for `COCC1=C(C(=O)OC(C)OC(=O)OC(C)C)N2C(=O)C(NC(=O)/C(=N\OC)c3csc(N)n3)C2SC1` (stereo not given)?
GLP-1R agonist: -6%

What do the screens show for `CCN(CC)CCCNC(=O)CC1Sc2ccccc2NC1=O` (stereo not given)?
GLP-1R agonist: -12%; D3 ag: -1; DRD3 antagonist: -51*; GLP-1R inv ag: inconclusive

What do the screens show for `O=C(c1ccc(Cl)cc1)C1CCCN(Cc2cccn2-c2ccccn2)C1` (stereo not given)?
GLP-1R agonist: 0%; D3 ag: -17; DRD3 antagonist: 0; GLP-1R inv ag: inconclusive

How did CCCCCCCN1C2=NCCN2c2ccccc21 do in these assays?
GLP-1R agonist: -3%; D3 ag: 1; DRD3 antagonist: 1; GLP-1R inv ag: 5.6µM*

What do the screens show for `CO/N=C(\C(=O)N[C@@H]1C(=O)N2C(C(=O)O)=C(CSc3nc(=O)c(O)nn3C)CS[C@H]12)c1csc(N)n1`?
D3 ag: -11

How did O=C(Cc1c[nH]c2ccccc12)N1CCN(S(=O)(=O)c2cccc(Cl)c2Cl)CC1 do in these assays?
GLP-1R agonist: -3%; D3 ag: -2; DRD3 antagonist: -5; GLP-1R inv ag: 10µM*

Results for CCCOc1ccc(N2CC(C(=O)Nc3cccc(Cl)c3Cl)CC2=O)cc1 (stereo not given) ?
D3 ag: -7; GLP-1R inv ag: 4%

How did Cc1sc(NC(=O)c2ccco2)c(C(c2cccnc2)N2CCC(C)CC2)c1C (stereo not given) do in these assays?
GLP-1R agonist: -3%; D3 ag: 18; DRD3 antagonist: -22; GLP-1R inv ag: 8.9µM*

How did O=C(N[C@@H](Cc1ccccc1)C(=O)N1CCC2(CC1)NCCc1[nH]cnc12)c1cccc(Br)c1 do in these assays?
GLP-1R agonist: 8%; D3 ag: -2; DRD3 antagonist: 1; GLP-1R inv ag: 10µM*

Results for O=C(NCCCN1CCN(c2ccccc2F)CC1)C1CC(=O)N(C2CCCC2)C1 (stereo not given) ?
GLP-1R agonist: 7%; D3 ag: 41*; DRD3 antagonist: -77*; GLP-1R inv ag: 2%

How did CCOc1ccc(NC(=O)N2CCC(n3c(=O)[nH]c4ccccc43)CC2)cc1 do in these assays?
GLP-1R agonist: -1%; D3 ag: 4; DRD3 antagonist: 10; GLP-1R inv ag: -10%

How did Cc1ccc(O)c(Sc2cc(C)ccc2O)c1 do in these assays?
GLP-1R agonist: -15%; D3 ag: -4; DRD3 antagonist: -5; GLP-1R inv ag: inconclusive

Results for CCOC(=O)C1(CCOc2ccccc2)CCN(Cc2ccc(C(=O)OC)cc2)CC1 ?
GLP-1R agonist: 7%; D3 ag: -27; DRD3 antagonist: -60*; GLP-1R inv ag: inconclusive

How did COc1ccc(Nc2nc(N)nc(CSc3nc(C)cc(C)n3)n2)cc1 do in these assays?
GLP-1R agonist: 26%; D3 ag: -11; DRD3 antagonist: -61*; GLP-1R inv ag: 96%

What do the screens show for `Cc1ccc2oc(-c3cccc(NC(=O)c4sc5c([N+](=O)[O-])cccc5c4Cl)c3)nc2c1`?
D3 ag: -4; GLP-1R inv ag: 4%

Results for CCOc1ccc(CNC(=O)c2ccc3nc(CC)c(CC)nc3c2)cc1 ?
D3 ag: 1; GLP-1R inv ag: 27%

Results for Cc1nc(NCc2ccc3c(c2)OCO3)c2oc3ccccc3c2n1 ?
GLP-1R agonist: 19%; D3 ag: 8; DRD3 antagonist: 10; GLP-1R inv ag: 22%

What do the screens show for `CN1CCN(S(=O)(=O)c2ccc(N(C)Cc3ccc(OC(F)F)cc3)c([N+](=O)[O-])c2)CC1`?
GLP-1R agonist: -1%; D3 ag: -14; DRD3 antagonist: -6; GLP-1R inv ag: 10µM*

What do the screens show for `COc1ccc(NC(=O)[C@H](Cc2c[nH]c3ccccc23)NC(=O)[C@@H]2Cc3ccccc3CN2)cc1`?
GLP-1R agonist: 0%; D3 ag: 4; DRD3 antagonist: -3; GLP-1R inv ag: 5.6µM*

Results for CCc1ccc(-n2c(=O)c3c4c(sc3n(CC(=O)c3ccc(F)cc3)c2=O)CCC4)cc1 ?
D3 ag: -15; GLP-1R inv ag: -1%

How did COc1ccc(NC(=O)CCNS(=O)(=O)c2ccc3c(c2)CCN3C(=O)C2CC2)cc1Cl do in these assays?
GLP-1R agonist: 9%; D3 ag: -2; GLP-1R inv ag: 2%

What do the screens show for `CCOC(=O)c1cc(NC(=O)c2ccc(C)cc2)c(=O)n2c1oc1ccc(Cl)cc12`?
D3 ag: 0; GLP-1R inv ag: 11%

How did COc1cccc2sc(N(CCN(C)C)C(=O)c3ccc4c(c3)CCCC4)nc12 do in these assays?
GLP-1R agonist: -6%; D3 ag: -8; DRD3 antagonist: inconclusive; GLP-1R inv ag: inconclusive

How did C=CCN(CC=C)Cc1cc(=O)oc2ccc3ccccc3c12 do in these assays?
GLP-1R agonist: 0%; D3 ag: 1; DRD3 antagonist: 15; GLP-1R inv ag: inconclusive

How did CC(C)C[C@H](NC(=O)OC(C)(C)C)c1nnc(SCc2ccccc2)o1 do in these assays?
GLP-1R agonist: 0%; D3 ag: -7; DRD3 antagonist: -27; GLP-1R inv ag: 8.9µM*

How did CCc1ccccc1OCc1nc2ccc(S(=O)(=O)N3CCOCC3)cc2[nH]1 do in these assays?
GLP-1R agonist: -1%; D3 ag: -2; DRD3 antagonist: -56*; GLP-1R inv ag: -8%

Results for COC(=O)c1c(-c2ccc(Br)cc2)csc1NC(=O)Cc1ccc(OC)c(OC)c1 ?
GLP-1R agonist: 7%; D3 ag: 12; DRD3 antagonist: 21; GLP-1R inv ag: inconclusive

Results for COc1ccc(Cl)cc1NC(=O)c1cc(S(=O)(=O)N2CCc3ccccc32)cn1C ?
D3 ag: -8; GLP-1R inv ag: -5%

How did Cc1nn(-c2cc(N3CCOCC3)ccc2[N+](=O)[O-])c(=O)c2ccccc12 do in these assays?
GLP-1R agonist: 5%; D3 ag: 2; DRD3 antagonist: -28; GLP-1R inv ag: 14%

How did CC1(C)CC(=O)C=C(c2ccc(OC(F)(F)F)cc2)C1 do in these assays?
GLP-1R agonist: 2%; D3 ag: 0; DRD3 antagonist: 0; GLP-1R inv ag: 3%

What do the screens show for `CC(=O)Nc1cccc(-c2ccnc3c2CC(C)(C(=O)Nc2cccnc2)O3)c1` (stereo not given)?
GLP-1R agonist: -2%; D3 ag: -5; DRD3 antagonist: 12; GLP-1R inv ag: -8%

Source: PubChem (National Center for Advancing Translational Sciences (NCATS))
